This passage reports outcome and AC50 results from PubChem BioAssay (EPA / NIEHS).

Read-out in test [1]: Interleukin-1 alpha (IL1a), IL1A (gene 3552)
The test is described as follows: BSK_LPS_IL1a: BioMAP Diversity Plus: LPS Assay for Interleukin-1 alpha (IL1a) Biomarker Activity (AID 2283080). To be noted: primary human HUVEC with PBMC; actives raise or lower the signal. An outline of the steps:
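Measured: IL-1 alpha via ELISA at 24 h in LPS-activated human umbilical vein endothelium–PBMC co-culture. Baseline: DMSO, bidirectional fitting.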

Read-out in test [2]: Monocyte Chemoattractant Protein-1 (MCP1), CCL2 (gene 6347)
The test is described as follows: BSK_LPS_MCP1: BioMAP Diversity Plus: LPS Assay for Monocyte Chemoattractant Protein-1 (MCP1) Biomarker Activity (AID 2283081). To be noted: primary human HUVEC with PBMC; actives raise or lower the signal. An outline of the steps: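 LPS-stimulated HUVEC/PBMC co-culture; chemical, 24 h; MCP-1 by ELISA; bidirectional fit vs DMSO; cytotoxicity via SRB (0.1% stain, 10% TCA fix, 560 nm) in parallel wells.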

Test [3] can be described thus: BSK_LPS_PGE2: BioMAP Diversity Plus: LPS Assay for Prostaglandin E2 (PGE2) Biomarker Activity (AID 2283082).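 For AC50: secreted prostaglandin E2 measured by ELISA in LPS-stimulated co-culture.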 To be noted: primary human HUVEC with PBMC; actives raise or lower the signal. Put shortly:
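ELISA read-out of PGE2 from human umbilical vein endothelial cells co-cultured with peripheral blood mononuclear cells under LPS, 24 h post-dose. Gain or loss of signal scored relative to DMSO baseline.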

Read-out in test [4]: Macrophage colony-stimulating factor (MCSF), CSF1 (gene 1435)
Description: BSK_LPS_MCSF: BioMAP Diversity Plus: LPS Assay for Macrophage colony-stimulating factor (MCSF) Biomarker Activity (AID 2283083). To be noted: primary human HUVEC with PBMC; actives raise or lower the signal. An outline of the steps: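 Compound is added to a human vascular primary co-culture of umbilical vein endothelium and blood mononuclear cells. After 24 h, M-CSF is quantified by ELISA. Signal changes are fitted in both directions against DMSO.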

Read-out in test [5]: Tissue Factor, F3 (gene 2152)
Description: BSK_LPS_TissueFactor: BioMAP Diversity Plus: LPS Assay for Tissue Factor Biomarker Activity (AID 2283084). To be noted: primary human HUVEC with PBMC; actives raise or lower the signal. Put shortly: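 In this co-culture system of umbilical vein endothelium with PBMC, stimulated with LPS, cell-surface CD142 is detected by ELISA at 24 h. Endpoint values derive from bidirectional fitting, DMSO serving as baseline.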

Read-out in test [6]: Tumor necrosis factor (Homo sapiens) (UniProt P01375)
Description: BSK_LPS_TNFa: BioMAP Diversity Plus: LPS Assay for Tumour Necrosis Factor alpha (TNFa) Biomarker Activity (AID 2283085).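 For AC50: TNFa protein level quantified by ELISA in the co-culture.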 To be noted: primary human HUVEC with PBMC; actives raise or lower the signal. Put shortly: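 HUVEC/PBMC co-culture, LPS-stimulated; 24 h post-dose; TNFa by ELISA; gain or loss of signal fitted bidirectionally vs DMSO baseline.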

Read-out in test [7]: Vascular cell adhesion molecule 1 (VCAM1), VCAM1 (gene 7412)
The test is described as follows: BSK_LPS_VCAM1: BioMAP Diversity Plus: LPS Assay for Vascular cell adhesion molecule 1 (VCAM1) Biomarker Activity (AID 2283086). To be noted: primary human HUVEC with PBMC; actives raise or lower the signal. An outline of the steps: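 ELISA read-out of VCAM-1 at 24 h post-dosing in an LPS-driven HUVEC/PBMC primary human co-culture; gain or loss of signal fitted bidirectionally against DMSO baseline. Cytotoxicity tracked in parallel cultures by SRB total-protein staining.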

Read-out in a further test: CD38, CD38 (gene 952)
Description: BSK_SAg_CD38: BioMAP Diversity Plus: SAg Assay for CD38 Biomarker Activity (AID 2283087). To be noted: primary human HUVEC with PBMC; actives raise or lower the signal. An outline of the steps:
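Measures CD38 on a human endothelial/PBMC co-culture driven by SEB and TSST-1, 24 h after compound exposure, using ELISA with fluorescence detection; DMSO defines baseline for bidirectional curve fitting.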

Read-out in a further test: CD40, CD40 (gene 958)
Description: BSK_SAg_CD40: BioMAP Diversity Plus: SAg Assay for CD40 Biomarker Activity (AID 2283088). To be noted: primary human HUVEC with PBMC; actives raise or lower the signal. Put shortly:
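Fluorescence ELISA read-out of CD40 from umbilical vein endothelium plus peripheral blood mononuclear cells, sampled 24 h after dosing. Values come from bidirectional curve fitting with DMSO as baseline.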

Read-out in the next test: CD69, CD69 (gene 969)
The test is described as follows: BSK_SAg_CD69: BioMAP Diversity Plus: SAg Assay for CD69 Biomarker Activity (AID 2283089). To be noted: primary human HUVEC with PBMC; actives raise or lower the signal. An outline of the steps:
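HUVEC co-cultured with PBMC were dosed with chemical, and CD69 was measured by ELISA with fluorescence read-out 24 h later. Bidirectional curve fitting used DMSO as negative control and activity baseline.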

Read-out in test [8]: Monocyte Chemoattractant Protein-1 (MCP1), CCL2 (gene 6347)
The test is described as follows: BSK_SAg_MCP1: BioMAP Diversity Plus: SAg Assay for Monocyte Chemoattractant Protein-1 (MCP1) Biomarker Activity (AID 2283090). To be noted: primary human HUVEC with PBMC; actives raise or lower the signal. Put shortly: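 Values derive from bidirectional fitting of ELISA-measured MCP1 against DMSO controls. Readings were taken 24 h after dosing human vascular endothelial cells co-cultured with peripheral blood mononuclear cells under superantigen stimulation.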

Read-out in test [9]: E-selectin (Homo sapiens) (UniProt P16581)
Description: BSK_SAg_Eselectin: BioMAP Diversity Plus: SAg Assay for Eselectin Biomarker Activity (AID 2283091). To be noted: primary human HUVEC with PBMC; actives raise or lower the signal. Put shortly:
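Primary human endothelial cells and peripheral blood mononuclear cells were co-cultured and exposed to chemical for 24 hours. E-selectin levels were then quantified by ELISA, with bidirectional curve fitting normalised to DMSO controls.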

Read-out in test [10]: Monokine induced gamma interferon (MIG), CXCL9 (gene 4283)
The test is described as follows: BSK_SAg_MIG: BioMAP Diversity Plus: SAg Assay for Monokine induced gamma interferon (MIG) Biomarker Activity (AID 2283092). To be noted: primary human HUVEC with PBMC; actives raise or lower the signal. An outline of the steps: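 HUVEC plus human PBMC co-culture, chemicals dosed and MIG (CXCL9) quantified by ELISA at 24 h. Bidirectional curve fitting against DMSO as negative control and baseline, so both gain and loss of signal count as activity.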

Test [11] is described as follows: BSK_SAg_PBMCCytotoxicity: PBMC Cytotoxicity Assessment in the BioMAP Diversity Plus: SAg Assay (AID 2283093).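 For AC50: PBMC superantigen activated with SEB plus TSST-1 one hour after compound addition.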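 Note: fitted both ways against DMSO so a hit may be loss or gain of signal.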 To be noted: primary human HUVEC with PBMC. An outline of the steps: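 PBMC viability by Alamar Blue reduction, fluorescence read at 546/580 nm after 6 h dye exposure. Cells were dosed 1 h before SEB plus TSST-1 activation (20 ng/mL final each), then held 90 h; endothelial/PBMC human co-culture.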

Read-out in test [12]: Interleukin-8 (IL8), CXCL8 (gene 3576)
The test is described as follows: BSK_SAg_IL8: BioMAP Diversity Plus: SAg Assay for Interleukin-8 (IL8) Biomarker Activity (AID 2283094). To be noted: primary human HUVEC with PBMC; actives raise or lower the signal. An outline of the steps: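 HUVEC/PBMC co-culture, 24 h post-dose; IL-8 by ELISA. Gain or loss of signal fitted bidirectionally vs DMSO baseline.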

Test [13] is described as follows: BSK_SAg_Proliferation: Cell Proliferation Assessment in the BioMAP Diversity Plus: SAg Assay (AID 2283095).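 Note: relative cell number as total protein by SRB absorbance in sub-confluent culture.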 To be noted: primary human HUVEC with PBMC. An outline of the steps: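 HUVEC/PBMC co-culture, 96-well. TCA-fixed (10%), 0.1% SRB stain, A560 at 96 h. Protein content used as viability readout; bidirectional fitting vs DMSO control.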
Test [14] in a line: BSK_SAg_SRB: Viability Assessment in the BioMAP Diversity Plus: SAg Assay (AID 2283096).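 Note: cells read one day after compound addition; hits may be either gain or loss of signal compared with DMSO.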 To be noted: primary human HUVEC with PBMC. Put shortly:
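Compounds were added to a human vascular co-culture of umbilical vein endothelium and PBMC. After 24 h, parallel cultures were fixed with 10% TCA, stained with 0.1% sulforhodamine B and read at 560 nm. Gain or loss of signal was fitted relative to DMSO.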

Test [15] deals with human CYP19A1, CYP19A1 (gene 1588) (UniProt P11511). Description: NVS_ADME_hCYP19A1: NovaScreen (NVS) CYP450-related Enzyme Activity (ADME) Assay for human CYP19A1 (AID 2283098; active = hit-call score of the fitted dose curve at least 0.9, where 1 is the maximum;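 for AC50: potency for inhibitors seen as loss of fluorescent enzyme signal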). An outline of the steps: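 Fluorescence intensity read-out; activity taken as signal loss relative to acetonitrile vehicle. Extracted enzyme, specific substrate, no cells, 0.5 h exposure. Duplicate single-point screen at 10 uM, then concentration–response follow-up for actives.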

The target in test [16] is human CYP2A6, CYP2A6 (gene 1548) (UniProt P11509). Description: NVS_ADME_hCYP2A6: NovaScreen (NVS) CYP450-related Enzyme Activity (ADME) Assay for human CYP2A6 (AID 2283099; active = hit-call score of the fitted dose curve at least 0.9, where 1 is the maximum). Put shortly: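 Recombinant human CYP2A6 from insect cells was incubated with chemical for 0.5 h and activity read by fluorescence. Single-concentration duplicates at 10 uM preceded concentration-response testing to 20 uM, with activity referenced to acetonitrile.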

Test [17] concerns the target human CYP1A1, CYP1A1 (gene 1543) (UniProt P04798). Description: NVS_ADME_hCYP1A1: NovaScreen (NVS) CYP450-related Enzyme Activity (ADME) Assay for human CYP1A1 (AID 2283100; active = hit-call score of the fitted dose curve at least 0.9, where 1 is the maximum). An outline of the steps: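 Compounds first went through duplicate single-concentration testing at 10 uM against purified CYP1A1. Those passing a threshold such as 30% inhibition entered singleton dose-response, highest concentration 20 uM. Signal was fluorescence measured after 1 hour.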

Where “and” joins values, the source holds several entries; their conditions need not be identical. Equal values may be shown once. Results filed as inconclusive are left out. Some structures have more than one record in an assay (separate samples or runs), and their calls can disagree. Calls of active or inactive are those of the source. Rule for the calls, unless noted: active = hit-call score of the fitted dose curve at least 0.9, where 1 is the maximum; inactive = score below 0.9.

By AC50 is commonly meant the concentration giving half of the maximal activity seen.

Sequence of E-selectin (Homo sapiens) (P16581 whole entry, looked up): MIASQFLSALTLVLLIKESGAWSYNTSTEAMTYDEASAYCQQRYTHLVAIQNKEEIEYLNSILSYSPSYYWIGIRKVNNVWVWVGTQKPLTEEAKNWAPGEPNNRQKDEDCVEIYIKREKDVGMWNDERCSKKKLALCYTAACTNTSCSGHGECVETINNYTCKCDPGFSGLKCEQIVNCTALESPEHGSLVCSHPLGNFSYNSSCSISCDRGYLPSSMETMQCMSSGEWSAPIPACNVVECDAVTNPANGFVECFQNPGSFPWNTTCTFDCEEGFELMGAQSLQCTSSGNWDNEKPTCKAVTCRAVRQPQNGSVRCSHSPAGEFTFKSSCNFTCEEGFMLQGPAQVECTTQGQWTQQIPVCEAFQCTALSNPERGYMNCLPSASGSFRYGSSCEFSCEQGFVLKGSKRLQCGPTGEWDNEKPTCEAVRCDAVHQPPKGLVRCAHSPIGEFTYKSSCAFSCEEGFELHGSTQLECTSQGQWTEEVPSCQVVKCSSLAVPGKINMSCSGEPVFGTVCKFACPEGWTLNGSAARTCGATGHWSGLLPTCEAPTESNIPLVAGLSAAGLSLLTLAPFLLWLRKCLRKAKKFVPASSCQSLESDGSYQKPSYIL
Sequence of human CYP1A1, CYP1A1 (gene 1543) (P04798 whole entry, looked up): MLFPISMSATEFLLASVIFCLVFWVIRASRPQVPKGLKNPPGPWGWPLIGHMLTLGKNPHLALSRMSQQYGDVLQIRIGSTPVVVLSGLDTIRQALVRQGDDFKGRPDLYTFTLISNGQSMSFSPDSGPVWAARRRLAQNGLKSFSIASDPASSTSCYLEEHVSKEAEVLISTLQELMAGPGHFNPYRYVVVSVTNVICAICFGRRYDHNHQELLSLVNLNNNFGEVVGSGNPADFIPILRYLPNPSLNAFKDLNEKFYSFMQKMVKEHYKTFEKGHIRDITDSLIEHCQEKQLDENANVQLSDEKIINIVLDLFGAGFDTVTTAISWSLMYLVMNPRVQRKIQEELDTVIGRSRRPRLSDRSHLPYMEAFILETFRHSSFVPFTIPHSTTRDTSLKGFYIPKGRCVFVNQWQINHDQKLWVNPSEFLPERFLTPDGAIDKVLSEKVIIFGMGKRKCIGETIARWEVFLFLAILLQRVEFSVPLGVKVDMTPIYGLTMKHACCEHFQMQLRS
Sequence of Tumor necrosis factor (Homo sapiens) (P01375 whole entry, looked up): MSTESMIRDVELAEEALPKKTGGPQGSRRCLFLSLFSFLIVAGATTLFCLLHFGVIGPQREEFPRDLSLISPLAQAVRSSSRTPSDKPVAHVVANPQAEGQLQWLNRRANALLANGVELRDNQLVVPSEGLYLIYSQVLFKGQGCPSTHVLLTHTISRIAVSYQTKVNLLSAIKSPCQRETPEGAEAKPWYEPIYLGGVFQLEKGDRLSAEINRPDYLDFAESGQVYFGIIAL
Sequence of human CYP19A1, CYP19A1 (gene 1588) (P11511 whole entry, looked up): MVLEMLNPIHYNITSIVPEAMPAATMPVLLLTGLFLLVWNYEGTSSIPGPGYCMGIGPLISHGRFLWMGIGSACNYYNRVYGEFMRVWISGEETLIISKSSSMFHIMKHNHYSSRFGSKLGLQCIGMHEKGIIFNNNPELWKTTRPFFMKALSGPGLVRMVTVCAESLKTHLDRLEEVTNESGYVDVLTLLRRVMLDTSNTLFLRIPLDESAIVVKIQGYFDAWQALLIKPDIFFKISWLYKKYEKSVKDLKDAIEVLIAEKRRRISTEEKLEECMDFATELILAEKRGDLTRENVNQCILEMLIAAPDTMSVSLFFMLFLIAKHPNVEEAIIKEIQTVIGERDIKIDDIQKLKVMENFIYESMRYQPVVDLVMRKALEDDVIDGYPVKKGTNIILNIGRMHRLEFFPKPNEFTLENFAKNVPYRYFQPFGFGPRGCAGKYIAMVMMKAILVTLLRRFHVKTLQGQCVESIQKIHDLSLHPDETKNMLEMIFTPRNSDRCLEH
Sequence of human CYP2A6, CYP2A6 (gene 1548) (P11509 whole entry, looked up): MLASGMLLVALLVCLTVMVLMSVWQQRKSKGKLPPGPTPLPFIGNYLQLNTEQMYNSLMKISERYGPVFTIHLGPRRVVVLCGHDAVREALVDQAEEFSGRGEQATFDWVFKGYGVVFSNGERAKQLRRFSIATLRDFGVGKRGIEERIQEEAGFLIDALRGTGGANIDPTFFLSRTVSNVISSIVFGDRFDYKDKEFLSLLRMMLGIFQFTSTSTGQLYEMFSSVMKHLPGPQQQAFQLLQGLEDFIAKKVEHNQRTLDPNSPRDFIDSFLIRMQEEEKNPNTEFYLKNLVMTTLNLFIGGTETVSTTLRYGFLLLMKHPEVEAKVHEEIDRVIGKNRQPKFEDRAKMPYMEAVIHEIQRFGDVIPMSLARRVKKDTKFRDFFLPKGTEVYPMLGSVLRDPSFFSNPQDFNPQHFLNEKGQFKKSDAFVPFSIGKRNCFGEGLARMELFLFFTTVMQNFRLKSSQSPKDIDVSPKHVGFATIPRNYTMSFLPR

Take `CC(C)(C)C(O)C(Oc1ccc(Cl)cc1)n1cncn1` (stereo not drawn): the outcome in test [1], in [2], in [3], in test [4], in test [5] and in [6] was inactive. Also, the outcome in test [7] was “inactive”; in the test with CD38, CD38 (gene 952), “inactive”; with CD40, CD40 (gene 958) it was “inactive”; with CD69, CD69 (gene 969), “inactive”; in [8], “inactive”; in test [9] it was “inactive”. In addition, the outcome in test [10], in test [11], in test [12], in test [13], in test [14] and in [16] was inactive. Besides, in test [17], the molecule was classed as inactive. Besides, the AC50 in [3] is 3.1 µM (active); in test [4], 20 µM (active); in the test with CD38, CD38 (gene 952) it was 4.99 µM (active); with CD40, CD40 (gene 958), 8.99 µM (active); in test [9], 12.9 µM (active); in test [11], 3.38 µM (active). Moreover, the AC50 in test [12] was 10.6 µM (active); in [13] it was 15 µM (active); in test [15] it was 7.34 µM (active) and 2.41 µM (active); in [17], 7.11 µM (active).

Take `CC(C)OC(=O)Nc1cccc(Cl)c1`: the result in [1], in test [2], in test [4], in [5], in test [6] and in test [7] was inactive. For the same molecule, the outcome in the test with CD38, CD38 (gene 952) is “inactive”; in the test with CD40, CD40 (gene 958), “inactive”; in the test with CD69, CD69 (gene 969), “inactive”; in test [8], “inactive”; in [9], “inactive”; in test [10] it was “inactive”. The result in test [11], in [12] and in [13] was inactive. In addition, the AC50 in test [3] was 6.13 µM (active); in [14], 1.76 µM (active).

For the molecule `O=S(=O)(O)C(F)(F)C(F)(F)C(F)(F)C(F)(F)C(F)(F)C(F)(F)C(F)(F)C(F)(F)F`, the outcome in test [1], in [2], in test [3], in test [4], in test [5] and in [6] was inactive. Also, the outcome is “inactive” in test [7]; “inactive” with CD38, CD38 (gene 952); “inactive” with CD40, CD40 (gene 958); “inactive” in the test with CD69, CD69 (gene 969); “inactive” in test [8]; “inactive” in test [9]. For the same molecule, the result in test [10], in [11], in test [12], in test [13], in test [14] and in [15] was inactive. For the same molecule, the AC50 in [6] was 15 µM (active); with CD40, CD40 (gene 958) it was 20 µM (active); in test [9], 20 µM (active); in test [15], 5.35 µM (active).
